Results on 24 compounds are retold here after PubChem BioAssay AID743126 (The Scripps Research Institute Molecular Screening Center, 2013).

In all, about 370,000 compounds went through this assay and about 2,100 (0.57%) were called active. The full list was thinned out, with actives kept by preference. Unmarked numbers belong to inactive results.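 Rule for the calls: active = inhibition above mean plus 3 SD of compounds lying within the high and low control bounds (cut at about 19% in these data); inactive = the rest.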

A word on the inhibition: it is the relative decrease from the control value, in per cent.

In the assay the target is Group 3 secretory phospholipase A2 (Homo sapiens) (UniProt Q9NZ20). Briefly: HGIII-sPLA2 enzyme inhibition – biochemical, QFRET, BODIPY PC-A2 liposome substrate, primary screen (AID 743126).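 Note: 0% = median of test compound wells and 100% = no enzyme DMSO wells.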 As to conditions: QFRET BODIPY PC-A2 liposome hydrolysis, fluorescence; at 12.2 µM; stronger effect = higher value.
Chain of Group 3 secretory phospholipase A2 (Homo sapiens) (Q9NZ20 whole entry, looked up): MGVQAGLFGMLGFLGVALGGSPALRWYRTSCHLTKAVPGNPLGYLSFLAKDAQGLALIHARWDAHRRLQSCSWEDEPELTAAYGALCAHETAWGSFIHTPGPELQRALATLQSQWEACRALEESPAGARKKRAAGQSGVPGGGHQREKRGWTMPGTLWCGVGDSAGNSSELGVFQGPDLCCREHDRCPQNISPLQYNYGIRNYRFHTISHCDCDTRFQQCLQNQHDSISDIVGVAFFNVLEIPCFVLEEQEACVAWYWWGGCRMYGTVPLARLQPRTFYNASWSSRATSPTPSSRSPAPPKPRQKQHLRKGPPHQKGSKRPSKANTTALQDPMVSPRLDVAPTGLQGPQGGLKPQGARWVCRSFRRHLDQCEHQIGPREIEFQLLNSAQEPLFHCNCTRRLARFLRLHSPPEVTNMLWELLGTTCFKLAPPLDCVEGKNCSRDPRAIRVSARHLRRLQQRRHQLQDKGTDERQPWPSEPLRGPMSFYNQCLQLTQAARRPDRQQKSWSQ
Regarding `CC(=O)O[C@H]1c2ccccc2-c2ccccc2[C@@H]1OC(C)=O`, the inhibition was 1.14%.

With `Clc1ccc(-n2c(SC/C=C/c3ccccc3)nnc2-c2ccco2)cc1`, the inhibition was -11.5%.

As to `O=C(NCc1ccc(Cl)cc1)C1CCCN(c2nc3ccccc3o2)C1` (centres undefined), the inhibition was 0.81%.

Consider `CC(C)(C)c1ccc(C(=O)Nc2cc(Cl)c(Br)cc2C(=O)O)cc1`, for which the inhibition was -12.9%.

In the case of `CC(=O)C1(C(=O)Nc2nccs2)CC(c2ccccc2C(F)(F)F)=NO1` (centres undefined), the inhibition was -9.84%.

For the compound `C=C1C(C(C)C)N(C)C2=NC(c3ccccc3)CC(=O)N12` (centres undefined), the inhibition is 0%.

With `CCOc1ccc(Oc2c(Cl)cnn(-c3ccc(C)cc3)c2=O)cc1`, the inhibition was 8.12%.

Regarding `CC(Oc1ccc2ccccc2c1)C(=O)NNC(=S)NC(=O)c1ccco1` (centres undefined), the inhibition was 20% (active).

Consider `CCOc1ccc(-c2n[nH]c(=S)n2/N=C/c2cc3c(cc2[N+](=O)[O-])OCO3)cc1`, for which the inhibition is 1.67%.

`Cc1cc(-c2n[nH]c(=S)n2-c2ccc(C)c(C)c2)no1`: the inhibition was 20.5% (active).

For the compound `C=CCN1C(=O)[C@H](CC(=O)N2CCN(C(=O)OCC)CC2)[C@@]2(C(=O)OCC)CCCC=C12`, the inhibition is -3.08%.

`CC(C)c1ccc(Nc2nnc(SCC(=O)c3nnc(-c4ccccc4)o3)s2)cc1`: the inhibition is 22.6% (active).

Consider `Cc1ccccc1NC(=O)COC(=O)c1ccc(Sc2ncn[nH]2)c([N+](=O)[O-])c1`, for which the inhibition is -13.9%.

As for `CCOc1ccc(N(CC(=O)Nc2c(C)n(C)n(-c3ccccc3)c2=O)S(=O)(=O)c2ccc(Cl)s2)cc1`, the inhibition was -3.41%.

With `C#CCCCc1nc2ccccc2c(=O)n1N`, the inhibition is 21.1% (active).

`Cc1ccc(NC(=O)Cc2cccc(F)c2)c(S(=O)(=O)N2CCOCC2)c1`: the inhibition was -2.31%.

On to `Cc1c(NC(=S)NCc2ccc(F)cc2)cccc1[N+](=O)[O-]`, for which the inhibition was 19.5% (active).

On to `COc1ccc(S(=O)(=O)NCCCCOc2ccc(Cl)cc2)cc1`, for which the inhibition was -35.8%.

`O=C(c1ccccc1)c1ccc(-c2ccccc2C(=O)NC2CCCCN(Cc3ccc(Cl)cc3)C2=O)cc1` (centres undefined): the inhibition was -1.89%.

For `CC(c1c[nH]c2ccccc12)c1c(-c2ccccc2)n(C)c2ccccc12` (centres undefined), the inhibition is -21.1%.

Consider `COc1cc(OC)cc(-c2nc3nc(C)c(CCC(=O)NCc4ccco4)c(C)n3n2)c1`, for which the inhibition is 9.12%.

Regarding `CC(C)CNC(=S)NNC(=O)c1nn(C)cc1Cl`, the inhibition is 17.9%.

As to `COc1ccc(-n2c(COc3ccccc3)nnc2SCC(=O)Nc2ccc3c(c2)OCO3)cc1`, the inhibition was -23.7%.

Take `Cc1cccc(NC(=S)NCCc2ccc(F)cc2)c1C`: the inhibition was 8.1%.
